Measurements reported in the supplement of paper PMC6555819.

Columns and labels:
Assay in all cases: PBM binding z-score (relative to random genomic background probes); higher = stronger binding; sequences stand for … in GC…GCGATTGACAGCGTAGAATGAAGG
[1] = test system: FXR:RXRa (NR concentration 270 nM, RXRa partner concentration 90 nM)
Outline: (§1)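 Custom Agilent 4×180K protein-binding microarrays carried double-stranded probes, each with a 34-nt variable region. These regions held direct-repeat seeds, single-nucleotide variants, half-site ablations and random human genomic background sequences. Ligand-free nuclear receptor dimers were incubated on the arrays for 1 h, antibodies against each partner (one per run) detected binding, and scanned fluorescence was regression-normalized. Binding z-scores take the random background probes as reference.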

[2] = test system: LXRa:RXRa (NR concentration 270 nM, RXRa partner concentration 90 nM)
Outline: as §1

[3] = test system: LXRa homodimer (NR concentration 270 nM)
Outline: as §1

[4] = test system: LXRb:RXRa (NR concentration 270 nM, RXRa partner concentration 90 nM)
Outline: as §1

[5] = test system: LXRb homodimer (NR concentration 270 nM)
Outline: as §1

[6] = test system: PPARa:RXRa (NR concentration 270 nM, RXRa partner concentration 90 nM)
Outline: as §1

[7] = test system: PPARg:RXRa (NR concentration 180 nM, RXRa partner concentration 90 nM)
Outline: as §1

[8] = test system: PPARg:RXRa 270nM:90nM, anti-RXR (NR concentration 270 nM, RXRa partner concentration 90 nM)
Outline: as §1

[9] = test system: PPARg:RXRa 30nM:10nM, anti-RXR (NR concentration 30 nM, RXRa partner concentration 10 nM)
Outline: as §1

[10] = test system: PPARg:RXRa 90nM:30nM, anti-RXR (NR concentration 90 nM, RXRa partner concentration 30 nM)
Outline: as §1

| Sequence | PBM binding z-score [1] | PBM binding z-score [2] | PBM binding z-score [3] | PBM binding z-score [4] | PBM binding z-score [5] | PBM binding z-score [6] | PBM binding z-score [7] | PBM binding z-score [8] | PBM binding z-score [9] | PBM binding z-score [10] |
| --- | --- | --- | --- | --- | --- | --- | --- | --- | --- | --- |
| GCTGCTAGGTCAACTGATGGTCAGCTACAGCTCG | 4.25 | 2.91 | 0.26 | 1.97 | 0.014 | 3.65 | 2.65 | 2.9 | 0.862 | 1.99 |
| CCGAGTAGGTTGTGGGGCATTCAGGCAACGGTGA | -0.145 | -0.118 | 0.0165 | 0.178 | -0.163 | 0.496 | 0.169 | 1.61 | -0.549 | 0.776 |
| CCTTACGGGTCACTGACAGGTTATCGCATTTGGA | 5.35 | 4.35 | 0.422 | 3.38 | 0.0444 | 5.12 | 4.53 | 4.36 | 1.04 | 2.96 |
| GATACCGGGTCAGCTAGAGGCCAGAGTATGGAAA | 2.65 | 1.51 | -0.9 | 1.21 | -1.03 | 3.5 | 2.92 | 2.42 | 0.487 | 1.18 |
| ATCTCTAGGTAACCAAGTTCATTGAATGCCGAAC | 0.729 | 2.12 | 2.71 | 1.66 | 1.1 | 2.14 | 1.04 | 1.24 | 0.578 | 0.937 |
| TCTAGTTGGTCACGGAGGTCACACAGGACGGGTA | 3.66 | 3.54 | 2.46 | 3.05 | 0.75 | 3.83 | 3.74 | 3.76 | 3.51 | 3.91 |
| CCTGCTAGGTCATGGTCAACTAATCTACAGTATG | 3.72 | 2.85 | 0.245 | 1.98 | -0.184 | 3.72 | 2.81 | 3.17 | 0.82 | 1.92 |
| CAGCCTAGGTCGGGGCCAGTATAGGAGGAACGTT | -0.375 | -0.409 | -0.6 | -0.47 | -1.25 | -0.00359 | -0.199 | -0.885 | -1.38 | -0.981 |
| CGAACTAGGGCAAGGACAGTGAATCTCCGCACGC | 0.00807 | -0.366 | 0.0437 | -0.81 | -0.814 | 1.76 | 2.96 | 3.03 | 0.479 | 1.87 |
| GCTTTTAGTTGAAAGGGCAACCGAATGATTCTCG | 0.288 | 0.561 | -0.0833 | 0.53 | 0.106 | 2.2 | 2.24 | 4.03 | 1.85 | 3.97 |
| GGAACGAGGGCATTCGAGTTGAAAGCATGGCGAT | 1.15 | 2.67 | -0.268 | 0.406 | -1.04 | 1.85 | 0.762 | 0.887 | -0.332 | 0.259 |
| TCTTGTAGATCAAAGGTTAATAAAGCCGAAGCCT | 1.43 | 1.96 | 0.26 | 2.03 | 0.175 | 4.63 | 7.9 | 7.38 | 7.95 | 8.32 |
| TAGCCTAGGTCATTGAGCCAGTATAGTACGCATC | 4.4 | 3.31 | 0.78 | 2.32 | 0.252 | 3.48 | 1.95 | 1.97 | 0.417 | 1.11 |
| CCTAGCAGGCCAATCTGCGTCACTCAAGGCTTGA | -0.461 | -0.378 | -0.462 | -0.429 | -0.0755 | -0.332 | -0.41 | -1.08 | -1.19 | -1.21 |
| TCGAGTAGGTTAGAGGCATTCAGAATGGCGTCGA | 0.0736 | -0.18 | -0.53 | -0.336 | -1.72 | 0.422 | 1.22 | 2.66 | 1.4 | 2.27 |
| TGAATGAGTTTATAAGATCAGGGAACGTTGCAAA | -0.262 | -0.382 | -0.288 | -0.209 | -0.337 | 0.00137 | 0.119 | 0.389 | 0.73 | 0.5 |
| ACTCGGAGGACAAAGGTCAGACCTACGCCAGTGA | 4.44 | 4.05 | 2.02 | 3.64 | 0.528 | 4.93 | 7.6 | 6.95 | 4.94 | 6.85 |
| ATATGTGGGTTAAGGGTCATTCAGGTTGGTTCGC | 5.26 | 4.74 | 3.07 | 4.91 | 2.59 | 6.53 | 11.6 | 9.82 | 10.4 | 11.3 |
| ACTATCAGTTGAGACGAGGGCAACCGATAGGTTG | 0.189 | 0.0109 | -0.515 | -0.348 | -0.0586 | 0.26 | 0.645 | 0.00158 | 0.149 | -0.0981 |
| TTACCAAGGAGAAAGGTCGTTGATGCACGCCTTG | 1.02 | 1.35 | 0.0075 | 1.32 | -0.338 | 2.37 | 2.36 | 4.03 | 2.56 | 3.74 |
| GCTAGAAGGCCATTTGGGTCACTCAATGACGGGC | 0.421 | 0.146 | -0.572 | 0.474 | -0.706 | 1.49 | 0.807 | 0.44 | -0.268 | -0.245 |
| TATACAGGGTCAAAGGCCAGAGTCCGAATGTCGA | 6.58 | 6.06 | 2.35 | 4.71 | 2.55 | 5.85 | 7.34 | 7.02 | 4.84 | 6.68 |
| GGAACGAGGGCATTCGACTTGATAGCATGGCGAT | 0.596 | 0.173 | -0.634 | -0.0929 | -0.467 | 1.41 | 1.14 | 0.717 | -0.0237 | 0.28 |
| CCTTACGGGTCACGGACAGGTTATAGCATTTGGA | 6.85 | 5.09 | 0.422 | 4.42 | 0.0189 | 6.01 | 6.38 | 6.56 | 3.37 | 5.44 |
| CCTACTGGGCCATTCAGAGATCATTGATCATATG | -0.238 | -0.231 | -0.224 | -0.409 | -0.653 | 0.219 | 0.557 | 0.204 | -0.621 | -0.372 |
